Measurements taken from the supplement of paper PMC10849652.
Targets with a hit are over-represented here; the source holds about 8,800 in all. About 0.5% of all pairs of compound and target were hits. Unmarked numbers belong to inactive results.

How the values were obtained:
Assay in all cases: log2 fold change, soluble protein after heating vs DMSO (PISA); higher = thermal stabilisation; K562 lysate, 10 uM; active = over 0.2 and 3.5 SD of the protein, either way, in both replicates (recomputed)
nilotinib = compound: Cc1cn(-c2cc(NC(=O)c3ccc(C)c(Nc4nccc(-c5cccnc5)n4)c3)cc(C(F)(F)F)c2)cn1 [nilotinib]
How it was run: (§1)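 K562 pellets were dounce-homogenised in PBS pH 7.4 containing 1 mM MgCl2, and the crude extract, at 1 mg/mL protein, was exposed to 10 μM compound for 30 min. Aliquots were heated for 3 min across 48°C-58°C, pooled, brought to 0.5% NP-40 at 4°C and spun at 21,000xg for 90 min, with the supernatant taken as soluble protein. TMTpro 16plex LC-MS/MS with equalised channel sums quantified that protein. Values are log-two fold changes in thermal stability relative to solvent controls, taken from duplicates.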

[1] = compound: Cc1nc(Nc2n[nH]c3c2CN(C(=O)N[C@H](CN(C)C)c2ccccc2)C3(C)C)c2sccc2n1
How it was run: as §1

dasatinib = compound: Cc1nc(Nc2ncc(C(=O)Nc3c(C)cccc3Cl)s2)cc(N2CCN(CCO)CC2)n1 [dasatinib]
How it was run: as §1

[2] = compound: Cc1ncc(-c2ccnc(Nc3ccc(S(C)(=O)=O)cc3)n2)n1C(C)C
How it was run: as §1

[3] = compound: Cn1cc(-c2ccc3c(c2)CCN3C(=O)Cc2cccc(C(F)(F)F)c2)c2c(N)ncnc21
How it was run: as §1

quisinostat = compound: Cn1cc(CNCC2CCN(c3ncc(C(=O)NO)cn3)CC2)c2ccccc21 [quisinostat]
How it was run: as §1

tipifarnib = compound: Cn1cncc1[C@@](N)(c1ccc(Cl)cc1)c1ccc2c(c1)c(-c1cccc(Cl)c1)cc(=O)n2C [tipifarnib]
How it was run: as §1

[4] = compound: NC(=O)Nc1cc(-c2cccc(F)c2)sc1C(=O)N[C@H]1CCCNC1
How it was run: as §1

[5] = compound: NC(=O)c1cnc(N[C@@H]2CCCC[C@@H]2N)nc1Nc1cccc(-n2nccn2)c1
How it was run: as §1

[6] = compound: NC1(c2ccc(-c3nc4ccn5c(=O)[nH]nc5c4cc3-c3ccccc3)cc2)CCC1
How it was run: as §1

[7] = compound: NCC(=O)Nc1ccc(-n2nc(C(F)(F)F)cc2-c2ccc3c(ccc4ccccc43)c2)cc1
How it was run: as §1

vorinostat = compound: O=C(CCCCCCC(=O)Nc1ccccc1)NO [vorinostat]
How it was run: as §1

silmitasertib = compound: O=C(O)c1ccc2c(c1)nc(Nc1cccc(Cl)c1)c1ccncc12 [silmitasertib]
How it was run: as §1

[8] = compound: O=C1NC(=O)C(c2cnc3ccccn23)=C1c1cn2c3c(cc(F)cc13)CN(C(=O)N1CCCCC1)CC2
How it was run: as §1

entospletinib = compound: c1cn2cc(-c3ccc4cn[nH]c4c3)nc(Nc3ccc(N4CCOCC4)cc3)c2n1 [entospletinib]
How it was run: as §1

UniProt Q9Y4H2, sequence (Q9Y4H2 whole entry, looked up): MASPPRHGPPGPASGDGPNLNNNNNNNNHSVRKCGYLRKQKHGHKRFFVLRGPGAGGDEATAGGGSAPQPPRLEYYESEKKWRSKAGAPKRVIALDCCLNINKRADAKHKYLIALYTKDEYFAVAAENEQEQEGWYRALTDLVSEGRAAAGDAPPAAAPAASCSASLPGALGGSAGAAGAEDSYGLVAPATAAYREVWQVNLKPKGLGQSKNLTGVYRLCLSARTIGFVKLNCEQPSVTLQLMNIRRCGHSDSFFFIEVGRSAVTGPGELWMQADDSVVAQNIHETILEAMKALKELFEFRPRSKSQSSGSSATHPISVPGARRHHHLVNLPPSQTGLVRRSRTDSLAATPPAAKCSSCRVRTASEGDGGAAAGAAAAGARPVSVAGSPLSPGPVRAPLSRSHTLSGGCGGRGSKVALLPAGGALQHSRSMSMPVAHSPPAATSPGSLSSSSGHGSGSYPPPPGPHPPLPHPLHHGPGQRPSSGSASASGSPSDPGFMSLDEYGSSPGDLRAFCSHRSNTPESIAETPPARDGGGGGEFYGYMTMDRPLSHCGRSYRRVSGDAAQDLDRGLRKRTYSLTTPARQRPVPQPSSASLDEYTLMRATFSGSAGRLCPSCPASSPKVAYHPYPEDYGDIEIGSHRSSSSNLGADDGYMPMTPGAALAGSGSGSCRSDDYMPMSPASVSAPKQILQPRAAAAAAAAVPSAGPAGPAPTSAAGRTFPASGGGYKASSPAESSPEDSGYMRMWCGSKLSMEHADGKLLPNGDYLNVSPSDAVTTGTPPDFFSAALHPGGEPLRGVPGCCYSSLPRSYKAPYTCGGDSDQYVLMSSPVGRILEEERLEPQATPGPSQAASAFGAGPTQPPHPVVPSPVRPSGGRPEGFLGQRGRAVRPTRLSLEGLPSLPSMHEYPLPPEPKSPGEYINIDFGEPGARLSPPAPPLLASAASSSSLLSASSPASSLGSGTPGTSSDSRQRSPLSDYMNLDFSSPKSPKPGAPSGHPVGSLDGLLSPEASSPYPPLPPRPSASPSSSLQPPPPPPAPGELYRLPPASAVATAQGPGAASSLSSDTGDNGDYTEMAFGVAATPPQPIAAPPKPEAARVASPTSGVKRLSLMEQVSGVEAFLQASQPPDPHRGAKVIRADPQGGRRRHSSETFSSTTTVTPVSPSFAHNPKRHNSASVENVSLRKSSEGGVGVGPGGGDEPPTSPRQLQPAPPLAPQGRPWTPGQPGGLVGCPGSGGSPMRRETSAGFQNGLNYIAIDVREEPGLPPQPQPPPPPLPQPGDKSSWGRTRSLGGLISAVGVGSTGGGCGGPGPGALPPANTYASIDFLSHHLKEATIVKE
UniProt Q8IWB1, sequence (Q8IWB1 whole entry, looked up): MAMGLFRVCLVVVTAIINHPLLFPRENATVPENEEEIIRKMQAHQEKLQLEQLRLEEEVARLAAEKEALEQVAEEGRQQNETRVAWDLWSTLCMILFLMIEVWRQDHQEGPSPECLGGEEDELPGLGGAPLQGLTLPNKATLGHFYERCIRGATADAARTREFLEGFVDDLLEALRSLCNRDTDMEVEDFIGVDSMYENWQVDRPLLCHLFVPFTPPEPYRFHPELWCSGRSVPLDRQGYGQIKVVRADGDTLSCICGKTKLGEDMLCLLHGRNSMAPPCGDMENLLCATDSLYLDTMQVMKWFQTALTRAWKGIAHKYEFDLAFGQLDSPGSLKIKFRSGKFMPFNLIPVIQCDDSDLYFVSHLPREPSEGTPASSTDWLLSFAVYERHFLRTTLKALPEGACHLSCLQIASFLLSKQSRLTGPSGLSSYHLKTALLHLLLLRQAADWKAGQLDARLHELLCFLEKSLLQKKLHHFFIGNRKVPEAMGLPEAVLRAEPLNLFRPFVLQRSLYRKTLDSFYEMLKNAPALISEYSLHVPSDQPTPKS
UniProt Q9Y287, sequence (Q9Y287 whole entry, looked up): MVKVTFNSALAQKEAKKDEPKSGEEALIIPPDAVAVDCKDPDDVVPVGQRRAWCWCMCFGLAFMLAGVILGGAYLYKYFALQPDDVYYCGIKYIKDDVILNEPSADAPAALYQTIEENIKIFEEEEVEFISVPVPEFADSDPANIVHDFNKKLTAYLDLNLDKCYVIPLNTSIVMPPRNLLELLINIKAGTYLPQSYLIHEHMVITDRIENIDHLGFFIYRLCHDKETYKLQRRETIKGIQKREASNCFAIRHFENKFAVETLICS
UniProt Q9UKP3, sequence (Q9UKP3 whole entry, looked up): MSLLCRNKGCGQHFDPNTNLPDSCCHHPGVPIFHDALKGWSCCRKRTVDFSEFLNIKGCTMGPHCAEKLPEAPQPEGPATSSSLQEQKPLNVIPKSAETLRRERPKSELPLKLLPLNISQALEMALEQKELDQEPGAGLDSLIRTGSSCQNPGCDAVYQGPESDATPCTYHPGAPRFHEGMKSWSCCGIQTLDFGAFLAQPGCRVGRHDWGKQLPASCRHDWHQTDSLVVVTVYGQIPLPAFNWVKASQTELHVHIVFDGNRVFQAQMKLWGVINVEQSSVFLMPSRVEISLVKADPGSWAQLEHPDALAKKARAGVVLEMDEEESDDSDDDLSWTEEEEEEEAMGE
UniProt Q9P2P5, sequence (Q9P2P5 whole entry, looked up): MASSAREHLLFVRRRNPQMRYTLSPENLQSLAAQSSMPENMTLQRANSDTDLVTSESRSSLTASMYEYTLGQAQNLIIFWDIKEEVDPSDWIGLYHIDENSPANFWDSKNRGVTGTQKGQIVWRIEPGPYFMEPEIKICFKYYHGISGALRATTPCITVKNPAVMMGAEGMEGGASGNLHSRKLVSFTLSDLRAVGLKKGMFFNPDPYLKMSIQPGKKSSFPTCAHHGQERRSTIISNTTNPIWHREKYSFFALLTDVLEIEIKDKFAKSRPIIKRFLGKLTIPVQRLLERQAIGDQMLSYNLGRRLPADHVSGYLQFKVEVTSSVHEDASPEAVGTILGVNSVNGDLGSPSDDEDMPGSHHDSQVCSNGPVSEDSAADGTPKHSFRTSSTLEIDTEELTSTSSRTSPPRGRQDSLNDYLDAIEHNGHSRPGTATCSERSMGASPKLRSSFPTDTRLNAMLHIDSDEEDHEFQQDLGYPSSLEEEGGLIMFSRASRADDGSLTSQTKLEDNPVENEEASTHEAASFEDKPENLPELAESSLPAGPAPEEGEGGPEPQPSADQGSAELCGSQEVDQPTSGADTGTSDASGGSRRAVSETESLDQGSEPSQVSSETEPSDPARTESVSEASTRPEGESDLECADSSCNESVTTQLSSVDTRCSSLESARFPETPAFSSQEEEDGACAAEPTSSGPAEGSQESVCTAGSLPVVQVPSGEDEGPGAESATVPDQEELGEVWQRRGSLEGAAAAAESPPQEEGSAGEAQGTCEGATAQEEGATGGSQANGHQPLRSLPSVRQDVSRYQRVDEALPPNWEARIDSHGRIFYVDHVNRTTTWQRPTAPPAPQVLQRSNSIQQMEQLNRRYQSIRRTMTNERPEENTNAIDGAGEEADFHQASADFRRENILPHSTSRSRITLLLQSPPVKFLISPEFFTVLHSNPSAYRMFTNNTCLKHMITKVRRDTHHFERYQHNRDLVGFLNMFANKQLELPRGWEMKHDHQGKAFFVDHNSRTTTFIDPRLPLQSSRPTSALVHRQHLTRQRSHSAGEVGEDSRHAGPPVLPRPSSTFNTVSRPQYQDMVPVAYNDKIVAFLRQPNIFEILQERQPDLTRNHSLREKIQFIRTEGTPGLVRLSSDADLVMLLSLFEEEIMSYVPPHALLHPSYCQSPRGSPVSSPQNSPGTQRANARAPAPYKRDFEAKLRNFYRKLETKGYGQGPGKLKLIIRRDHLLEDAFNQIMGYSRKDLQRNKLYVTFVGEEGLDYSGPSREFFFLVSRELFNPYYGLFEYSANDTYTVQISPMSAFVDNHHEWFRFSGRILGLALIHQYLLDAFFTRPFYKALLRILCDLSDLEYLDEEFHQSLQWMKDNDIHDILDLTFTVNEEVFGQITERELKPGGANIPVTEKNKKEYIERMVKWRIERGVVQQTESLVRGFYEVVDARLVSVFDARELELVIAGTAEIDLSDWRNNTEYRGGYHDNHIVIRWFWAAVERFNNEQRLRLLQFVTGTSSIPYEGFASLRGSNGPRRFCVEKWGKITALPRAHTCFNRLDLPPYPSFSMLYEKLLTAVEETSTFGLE
UniProt Q9Y573, sequence (Q9Y573 whole entry, looked up): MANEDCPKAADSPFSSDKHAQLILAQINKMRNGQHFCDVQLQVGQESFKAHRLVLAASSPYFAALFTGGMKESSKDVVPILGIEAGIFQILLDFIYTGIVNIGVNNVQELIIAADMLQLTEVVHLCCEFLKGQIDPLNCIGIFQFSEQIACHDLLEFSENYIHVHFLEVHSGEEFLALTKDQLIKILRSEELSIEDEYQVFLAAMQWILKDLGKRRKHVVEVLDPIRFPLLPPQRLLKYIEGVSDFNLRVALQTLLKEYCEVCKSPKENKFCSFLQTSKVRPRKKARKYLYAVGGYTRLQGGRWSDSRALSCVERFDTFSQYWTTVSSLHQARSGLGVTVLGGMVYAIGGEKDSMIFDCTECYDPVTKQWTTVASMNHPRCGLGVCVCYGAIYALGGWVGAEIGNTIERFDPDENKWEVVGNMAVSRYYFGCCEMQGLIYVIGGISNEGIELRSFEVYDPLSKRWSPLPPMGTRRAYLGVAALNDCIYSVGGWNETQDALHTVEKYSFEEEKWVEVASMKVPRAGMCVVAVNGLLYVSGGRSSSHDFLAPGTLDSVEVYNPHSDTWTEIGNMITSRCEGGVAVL
UniProt Q96A47, sequence (Q96A47 whole entry, looked up): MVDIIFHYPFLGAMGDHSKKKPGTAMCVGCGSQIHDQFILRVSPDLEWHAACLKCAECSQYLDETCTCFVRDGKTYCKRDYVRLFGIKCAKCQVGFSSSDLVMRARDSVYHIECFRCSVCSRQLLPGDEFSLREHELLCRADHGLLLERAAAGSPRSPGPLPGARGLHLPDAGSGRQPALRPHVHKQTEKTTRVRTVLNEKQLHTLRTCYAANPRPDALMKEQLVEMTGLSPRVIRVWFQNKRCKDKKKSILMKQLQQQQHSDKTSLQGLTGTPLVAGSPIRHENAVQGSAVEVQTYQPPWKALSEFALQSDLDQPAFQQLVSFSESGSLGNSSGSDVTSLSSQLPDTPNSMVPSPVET

Target | log2 fold change (nilotinib) | log2 fold change [1] | log2 fold change (dasatinib) | log2 fold change [2] | log2 fold change [3] | log2 fold change (quisinostat) | log2 fold change (tipifarnib) | log2 fold change [4] | log2 fold change [5] | log2 fold change [6] | log2 fold change [7] | log2 fold change (vorinostat) | log2 fold change (silmitasertib) | log2 fold change [8] | log2 fold change (entospletinib)
HMBOX1 isoform 5 (UniProt Q6NT76) | 0.186 | -0.038 | -0.034 | 0.078 | 0.024 | -0.008 | 0.077 | 0.001 | 0.041 | -0.055 | 0.004 | 0.093 | 0.025 | 0.02 | -0.063
GTF2H1 (UniProt P32780) | 0.009 | 0.013 | -0.012 | -0.04 | 0.043 | -0.064 | 0.084 | 0.06 | 0.037 | -0.036 | -0.019 | -0.412 (active) | 0 | -0.024 | 0.035
HNRNPD (UniProt D6RF44) | -0.03 | 0.11 | – | 0.103 | – | -0.061 | 0.12 | -0.353 | – | – | – | – | – | -0.04 | –
HECW2 (UniProt Q9P2P5) | -0.147 | 0.021 | -0.031 | -0.092 | -0.103 | -0.513 (active) | -0.041 | -0.035 | – | 0.126 | -0.018 | -0.058 | 0.011 | -0.004 | -0.09
ISL2 (UniProt Q96A47) | – | – | 0.015 | – | 0.053 | 0.055 | – | -0.092 | – | 0.014 | – | -0.026 | 0.04 | 0.179 | –
KDM5B isoform 2 (UniProt Q9UGL1) | – | – | 0.021 | – | -0.049 | -0.117 | – | -0.085 | 0.034 | -0.049 | 0.11 | 0.085 | -0.018 | 0.116 | -0.037
HDAC3 (UniProt E7ESJ6) | – | – | – | – | – | – | – | – | 0.058 | – | – | – | – | – | –
IPP (UniProt Q9Y573) | – | – | -0.244 | – | 0.03 | – | – | – | -0.097 | 0.093 | 0.04 | -0.633 (active) | 0.205 | – | 0.074
IRS2 (UniProt Q9Y4H2) | -0.05 | -0.044 | -0.018 | -0.071 | -0.074 | -0.15 | -0.071 | 0.142 | 0.062 | 0.112 | – | -0.034 | -0.065 | 0.14 | –
HTT (UniProt P42858) | -0.106 | 0.003 | 0.001 | 0.072 | 0.072 | -0.081 | -0.072 | 0.041 | – | 0.005 | -0.029 | -0.331 (active) | 0.04 | 0 | -0.042
GNB4 (UniProt Q9HAV0) | -0.083 | 0.055 | 0.048 | 0.127 | -0.097 | 0.042 | 0.048 | -0.172 | 0.028 | 0.007 | – | 0.006 | 0.017 | -0.059 | 0.029
HMGN5 (UniProt Q5JSK9) | -0.074 | 0.062 | – | -0.036 | – | – | 0.076 | – | -0.035 | – | – | – | – | – | -0.187
HNRNPL, A0A3B3ITJ4 | – | – | – | – | – | – | – | – | 0.019 | – | – | – | – | – | –
HSPBAP1 (UniProt Q96EW2) | 0.1 | 0.039 | 0.011 | 0.14 | 0.213 | -0.07 | 0.056 | 0.024 | -0.056 | 0.032 | – | -0.07 | 0.044 | -0.014 | -0.125
IMPDH2 (UniProt H0Y4R1) | 0.106 | -0.012 | 0.004 | 0.014 | -0.066 | -0.153 | -0.09 | 0.02 | -0.01 | – | -0.044 | – | – | 0.05 | -0.042
HNRNPM (UniProt M0QZM1) | – | – | -0.022 | – | -0.163 | 0 | – | -0.012 | – | – | 0.125 | – | – | 0.038 | 0
HNRNPUL1 (UniProt M0R247) | – | – | – | – | – | – | – | – | – | -0.063 | – | 0.197 | -0.037 | – | –

Target | log2 fold change (nilotinib) | log2 fold change [1] | log2 fold change (dasatinib) | log2 fold change [2] | log2 fold change [3] | log2 fold change (quisinostat) | log2 fold change (tipifarnib) | log2 fold change [4] | log2 fold change [5] | log2 fold change [6] | log2 fold change [7] | log2 fold change (vorinostat) | log2 fold change (silmitasertib) | log2 fold change [8] | log2 fold change (entospletinib)
ITGB1BP2 (UniProt Q9UKP3) | – | – | -0.104 | – | 0.249 | – | – | – | – | – | 0.053 | – | – | – | 0.107
GTPBP6 (UniProt O43824) | – | – | -0.025 | – | 0.136 | – | – | – | – | – | 0.069 | – | – | – | 0.255
INTS14 (UniProt Q96SY0) | 0.024 | 0.023 | -0.038 | -0.023 | -0.004 | -0.018 | -0.004 | -0.01 | -0.026 | -0.011 | -0.008 | -0.311 (active) | 0.002 | 0.023 | 0.026
IGF2BP2 isoform 6 (UniProt Q9Y6M1) | – | – | – | – | – | – | – | – | 0.079 | – | – | – | – | – | –
HOMER3 (UniProt Q9NSC5) | – | – | – | – | – | -0.147 | – | 0.019 | -0.023 | – | – | – | – | -0.022 | –
GPA33 (UniProt Q99795) | -0.085 | -0.093 | -0.077 | -0.023 | -0.09 | – | 0.022 | – | -0.045 | 0.047 | 0.041 | 0.14 | 0.051 | – | 0.017
HMGA1 isoform 2 (UniProt P17096) | 0.209 | 0.014 | 0.091 | 0.395 | -0.099 | 0.289 | 0.168 | -0.018 | -0.064 | -0.101 | – | 0.205 | -0.047 | 0.128 | –
HSPA8 (UniProt E9PN89) | 0.013 | -0.008 | -0.209 | -0.055 | -0.032 | -0.415 | 0.006 | 0 | 0.084 | -0.089 | – | -0.01 | 0.016 | -0.017 | -0.024
HNRNPM (UniProt M0R019) | – | – | – | – | – | – | – | – | – | – | -0.198 | – | – | – | –
ITM2B (UniProt Q9Y287) | 0.012 | -0.028 | 0.023 | -0.002 | -0.031 | 0.015 | -0.012 | 0.018 | – | -0.024 | -0.101 | 0.141 | 0.013 | 0.004 | –
KIAA0930 isoform 2 (UniProt Q6ICG6) | -0.041 | 0.05 | 0.202 | -0.109 | -0.021 | 0.03 | -0.037 | -0.026 | -0.047 | – | 0.046 | – | – | -0.057 | 0.062
ITPR2 (UniProt Q14571) | -0.008 | -0.081 | 0.019 | 0.048 | -0.078 | – | 0.003 | – | 0.277 | -0.12 | – | -0.965 (active) | 0.024 | – | –
ITPRIP (UniProt Q8IWB1) | – | – | -0.017 | – | 0.005 | – | – | – | – | 0.06 | – | -0.33 | 0.095 | – | –
GYPA (UniProt P02724) | – | – | 0.097 | – | 0.045 | -0.062 | – | 0.026 | -0.047 | -0.024 | -0.028 | 0.152 | -0.097 | -0.04 | 0.019
H3-3A (UniProt P84243) | – | – | – | – | – | 0.014 | – | 0.032 | 0 | -0.093 | 0.021 | -0.077 | 0 | 0.026 | -0.035
GPLD1 (UniProt P80108) | – | – | -0.255 | – | 0 | 0.108 | – | 0.153 | – | – | – | – | – | 0.366 | –
HYDIN (UniProt Q4G0P3) | – | – | -0.034 | – | 0.219 | – | – | – | -0.282 | – | 0.028 | – | – | – | -0.005
